# Assay results reported in PubChem BioAssay AID588493 (Sanford-Burnham Center for Chemical Genomics, 2011).
# The campaign covered roughly 360,000 compounds. About 2,100 (0.58%) were called active. The sample as a whole holds a higher share of actives than the screen did. Unmarked numbers belong to inactive results.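 How the source made its calls: active means inhibition at 20 µM, scaled to each plate's controls, above about 33% (limit read from the data); inactive means the rest.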
# Target: 26S proteasome non-ATPase regulatory subunit 14 (Homo sapiens) (UniProt O00487)
# Sequence (O00487 whole entry, looked up): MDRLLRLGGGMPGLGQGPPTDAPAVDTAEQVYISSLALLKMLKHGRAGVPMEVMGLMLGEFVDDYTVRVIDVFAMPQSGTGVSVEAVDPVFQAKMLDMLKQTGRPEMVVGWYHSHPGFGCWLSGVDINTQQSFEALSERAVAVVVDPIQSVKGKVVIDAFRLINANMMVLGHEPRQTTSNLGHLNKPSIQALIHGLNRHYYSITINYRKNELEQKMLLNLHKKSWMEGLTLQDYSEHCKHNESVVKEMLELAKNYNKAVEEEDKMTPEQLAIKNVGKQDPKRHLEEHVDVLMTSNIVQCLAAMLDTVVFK
# Test: inhibition of 26S proteasome subunit Rpn11 – biochemical, fluorescence polarization, uHTS, primary screen (AID 588493)
# Conditions: human 26S proteasome, Ub4-pepOG fluorescence polarization, at 20 µM, active compounds read high
row,SMILES,inhibition
1,COc1ccc(C2NCc3ccc4c(c3-n3cccc32)OCO4)cc1OC (stereo not given),7.6%
2,Cc1cccc(N2C(=O)NC(=O)/C(=C\c3cnn(-c4ccccc4)c3)C2=O)c1,119% (active)
3,Fc1cccc(F)c1CN1CCN(Cc2c(F)cccc2F)CC1,-4.8%
4,CN(C)C(=O)Oc1ccc2c(c1)O/C(=C\c1ccccc1)C2=O,5.7%
5,COC(=O)C1=C(c2ccc(F)cc2OCc2ccccc2)C[C@@H]2CC[C@H]1N2C(=O)NCc1ccc(Cl)cc1,7.7% [20S core pre-blocked with epoxomicin]
6,CCN1C(=O)C(=Cc2c(C)n(CC(=O)NCC3CCCO3)c3ccccc23)C(=O)N(CC)C1=S (stereo not given),62% (active)
7,c1cc2c(c(NC3=NCCCS3)c1)CCCC2,3.9%
8,CCc1cccc2c(C#N)cn(CC(=O)N3CCOCC3)c12,-6.2%
9,O=c1[nH]c(=O)n(CCc2ccccc2)c(O)c1/C=N/N1CCOCC1,5.5%
10,Cn1c(C(=O)N2CCC(C(=O)N3CCC4(CC3)OCCO4)CC2)cc2sccc21,3.9%
11,Cn1c(O)c(C(=Nc2ccc(F)cc2)c2ccccc2)c(=O)n(C)c1=O,-3.9%
12,O=C(N/N=C/c1c(O)n(Cc2ccccc2)c(=O)[nH]c1=O)c1ccccc1,-6.7%
13,O=C(C1CC(=O)N(C2CCCC2)C1)N1CCC2(CC1)OCCO2 (stereo not given),3.4%
14,O=c1[nH]c(=O)n(Cc2ccccc2)c(O)c1/C=N/Nc1c(F)c(F)c(F)c(F)c1F,41.6% (active)
15,COc1ccc(C2C=C(C)Oc3c2c(=O)oc2ccccc32)cc1OC (stereo not given),6% [20S core pre-blocked with epoxomicin]
